In the library only some 18% were active in any assay of this set; here they are far more common.
TGFb inhibitor = blocks TGF-b signaling; Potency, µM (doses to about 46.1 µM), hits mostly inhibitors; HepG2 CAGA-GFP TGF-b/SMAD3 reporter, GFP fluorescence, 18 h; TGF-beta stimulated, 500 pg/mL final; AID 588855; actives 1.2% (n = 410,000); note: nearly all actives have a fitted effect of over 65% in size
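First, reporter cells (HEPG2 CAGA-GFP) rested 2 h at 37 degrees C. Next, compounds were pinned in and TGF-beta added to 500 pg/mL final. After 18 h, GFP was imaged per cell and summed per well.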
IL1B secr inh = inhibitors of inflammasome signaling (IL-1 beta secretion); actives 4.7% (n = 360,000); THP-1 LPS/ATP IL-1B secretion, AlphaLISA, 16 h; hits give low values; activity change, % at 57.5 µM; AID 743279; in the data active = activity change below about -50%; inconclusive = mostly about -30% to -49%
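THP-1 cells pretreated 1 hr with compounds (up to 57.5 uM final), then stimulated with LPS (250 ng/mL final) plus ATP (1.25 mM final); secreted IL-1B measured by AlphaLISA after 16 hr, decreased signal indicating inhibition.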
TDP1 block = TDP1 (human) enzyme inhibition | recombinant TDP1, AlphaScreen DNA substrate cleavage | Potency, µM (doses to about 130 µM), most hits filed as inhibitors | actives 0.28% (n = 350,000); note: nearly all actives have a fitted effect of over 40% in size
Target sequence (Q9NUW8 whole entry, looked up): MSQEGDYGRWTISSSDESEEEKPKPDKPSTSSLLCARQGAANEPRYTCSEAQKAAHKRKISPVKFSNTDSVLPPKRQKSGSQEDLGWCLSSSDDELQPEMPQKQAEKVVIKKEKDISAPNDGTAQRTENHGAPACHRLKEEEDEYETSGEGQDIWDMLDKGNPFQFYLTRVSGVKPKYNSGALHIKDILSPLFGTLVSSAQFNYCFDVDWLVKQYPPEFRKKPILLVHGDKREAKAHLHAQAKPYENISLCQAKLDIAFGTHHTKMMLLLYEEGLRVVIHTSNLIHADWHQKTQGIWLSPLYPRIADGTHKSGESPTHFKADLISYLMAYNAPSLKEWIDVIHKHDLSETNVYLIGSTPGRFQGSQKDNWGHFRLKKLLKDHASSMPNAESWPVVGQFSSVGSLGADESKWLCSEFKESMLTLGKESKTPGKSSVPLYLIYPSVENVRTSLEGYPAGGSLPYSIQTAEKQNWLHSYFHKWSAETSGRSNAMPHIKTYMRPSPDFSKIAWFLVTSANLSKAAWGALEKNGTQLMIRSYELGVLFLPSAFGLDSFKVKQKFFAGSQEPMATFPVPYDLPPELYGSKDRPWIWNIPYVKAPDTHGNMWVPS
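Recombinant human Tdp1 (E. coli-expressed, 1 nM final) preincubated with compounds 15 min at room temperature, then 5'-biotin/3'-phosphotyrosine-FITC DNA substrate (15 nM final) added for 5 min. AlphaScreen beads (10 ug/ml final) added 10 min; cleavage lowers signal.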
HepG2 viability = kills HepG2 cells in TGF-b inhibitor counter-screen; actives 0.76% (n = 410,000); Potency, µM (doses to about 46.1 µM), usual class: cytotoxic; HepG2 CAGA-GFP viability, ATP luminescence, 18 h
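HepG2 CAGA-GFP cells (1000/well, DMEM with 1% FBS) received compound, then TGF-beta at 500 pg/mL final, and were incubated 18 hours at 37 degrees C. Viability was read by CellTiter-Glo luminescence. Media-only wells were set as complete cell-killing and DMSO as no toxicity.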
TDP1 cell noCPT = qHTS for Inhibitors of human tyrosyl-DNA phosphodiesterase 1 (TDP1): qHTS in cells in absence of CPT; DT40 Tdp1-/- hTDP1 cells, no CPT, ATP luminescence, 48 h; actives 15% (n = 420,000); AID 686978, 2013; Potency, µM (series often up to 46.2 µM), usual class: inhibitors; note: nearly all actives have a fitted effect of over 55% in size
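Cells were dispensed at 400 per well, compounds added by pin tool, plates incubated ≥48 hr at 37 °C, then CellTiter-Glo added for 30 min at room temperature before luminescence reading. Line: DT40 Tdp1-/- complemented with hTDP1; camptothecin omitted.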
TDP1 cell CPT = growth inhibition of DT40 Tdp1-/-;hTDP1 cells with camptothecin (screen for TDP1 inhibitors) | chicken DT40 Tdp1-/-;hTDP1 cells + 20 nM CPT, ATP luminescence, 48 h | Potency, µM (series often up to 46.2 µM), hits mostly inhibitors | actives 12% (n = 420,000) | AID 686979; note: nearly all actives have a fitted effect of over 55% in size
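Chicken DT40 Tdp1-/- cells complemented with human TDP1, 400 cells/well, exposed to compounds plus 20 nM camptothecin for at least 48 h at 37 C; viability read as ATP content by CellTiter-Glo luminescence.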
Numbers stand for hits; - = inactive; ? = inconclusive; . = no result given; [ ] = dose if it differs, or a comment. Unless noted, calls come from the whole dose curve; as a rule, active = well fitted curve in the direction sought with a large enough effect; inconclusive = small, poorly fitted or top-dose-only effect, or another doubt; inactive = no such curve, though single readings can be large; an effect the other way counts as inactive or inconclusive.

SMILES	TGFb inhibitor	IL1B secr inh	TDP1 block	HepG2 viability	TDP1 cell noCPT	TDP1 cell CPT
Cc1noc(C)c1S(=O)(=O)Nc1ccc(C(=O)Nc2ccc(C(C)C)cc2)cc1	-	.	-	-	9.2µM	11.6µM
CCCNC(=O)c1cc(C2CCCN(S(=O)(=O)c3cccs3)C2)on1 (stereo not drawn)	-	-	.	-	?	?
O=C(NC1CCCCC1)c1ccc2ccccc2c1O	-	-61.4	.	-	14.6µM	?
CS(=O)(=O)c1ccc(S(=O)(=O)N2CCC(CO)(CCCc3ccccc3)CC2)cc1	-	-	-	-	?	?
C/C(=N\NC(=O)c1ccc(Cl)cc1)c1cccs1	-	-63	-	-	?	-
OC[C@@H]1CN(Cc2ccc(-c3ccccc3)cc2)C[C@H](n2cnc3c(NC4CCC4)ncnc32)O1	?	-	.	-	4.1µM	4.1µM
CSc1cccc(NC(=O)CN(c2ccccc2)S(=O)(=O)N(C)C)c1	-	-	-	-	29µM	26µM
O=c1[nH]ncc(N2CCN(C(c3ccccc3)c3ccccc3)CC2)c1Cl	-	-	-	-	10µM	21µM
COc1ccc(CNc2ncncc2-c2ccc(N(C)C)cc2)c(OC)c1	.	.	.	.	?	18µM
CC(=O)O[C@]1(C(C)=O)CC[C@H]2[C@@H]3C=C(Cl)C4=CC(=O)CC[C@]4(C)[C@H]3CC[C@@]21C	-	-	-	-	21µM	?
CC(C)(C)c1ccc(C(=O)N2CCN(c3nc4ccccc4o3)CC2)cc1	-	-	-	-	6.51µM	9.2µM
O=C(O)c1nnn(-c2cccc(C(F)(F)F)c2)c1-c1ccccc1	-	-	-	-	-	-
CCC(NC(=S)NCc1ccc(F)cc1)c1ccccc1 (stereo not drawn)	-	-	-	-	?	?
O=C1NC[C@@H](CCCCN2C[C@H](Cc3ccc(O)cc3)N(CC3CCCCC3)C(=O)C2=O)N(CCc2ccccc2)C1=O	.	-	.	.	-	-
CCCCSc1ccc2nc(-c3ccc(C#N)cc3)cn2c1	-	-	-	-	?	?
COC(=O)[C@@]12CCCCN1[C@H](c1ccc(-c3ccccc3)cc1)[C@H]1C(=O)N(C)C(=O)[C@H]12	-	-	-	-	?	?
CCc1c(C)nc2ncnn2c1N1CCCC(C(=O)Nc2ccc(NC(C)=O)cc2)C1 (stereo not drawn)	?	-	-	-	-	-
CC(C)C[C@H]1CNC(=O)C(=O)N1C[C@@H]1CCCN1C[C@H](CC(C)C)N1C[C@H](Cc2ccc(O)cc2)N(CCc2ccccc2)C(=O)C1=O	.	-	.	.	-	-
C=CC[C@@H](CC(=O)N(CCO)Cc1ccccc1)C(=O)N[C@H](COC(=O)[C@@H](CC=C)CC(=O)OC(C)(C)C)Cc1ccccc1	?	?	-	-	?	18.4µM
Cc1ccc(S(=O)(=O)NCc2c(Cl)cccc2Oc2ccccc2)cc1	?	-	.	-	-	-
Cc1cccc(CN2C(=O)CC(c3ccc(Cl)cc3)c3c(C)nn(-c4nc(C)cc(C)n4)c32)c1 (stereo not drawn)	?	.	-	-	?	?
CCc1nnc(NC(=O)CCC(=O)N2CCN(c3cccc(Cl)c3)CC2)s1	-	-	-	-	-	-
Cc1ccc(NS(=O)(=O)c2cccc(C(=O)N3CCCCCC3)c2)cc1	-	-	-	-	21µM	?
O=C1c2ccccc2NC(c2ccccc2)N1Cc1ccco1 (stereo not drawn)	-	-	-	-	-	-
CCOC(=O)N1CCN(Cc2cc(Cl)c3cccnc3c2O)CC1	?	-	-	-	0.461µM	0.82µM
SMILES	TGFb inhibitor	IL1B secr inh	TDP1 block	HepG2 viability	TDP1 cell noCPT	TDP1 cell CPT
O=C(CN1C(=O)c2cccc([N+](=O)[O-])c2C1=O)N1CCc2ccccc2C1	-	-	.	-	-	-
Cc1cc(CNC(=O)c2cccc3c2C(=O)c2ccc(-c4ccc(F)cc4OCc4ccccc4)cc2S3(=O)=O)c(C(F)(F)F)o1	-	-	-	-	12µM	?
CC(=O)NC(C)c1cc(F)c2cccnc2c1O (stereo not drawn)	?	.	-	-	.	.
CC1=C(C(=O)Nc2cc(C)cc(C)c2)C2(CCCCC2)OC1=O	.	.	-	-	-	?
CCN(CC)CCCNc1nc(-c2ccccc2)nc2ccccc12	-	.	-	-	?	?
COc1ccc(C(=O)C2CCN(C(=O)Nc3ccccc3C)CC2)cc1	-	-	-	-	-	-
COc1ccc(NC(=O)CSc2nnc(NC(=O)c3ccccc3C(=O)O)s2)cc1	-	-	-	-	?	26µM
CC(=NNc1nc2ccccc2s1)c1ccncn1	?	-94.4	.	-	0.146µM	0.103µM
O=C1c2ccccc2NC(c2ccc(Br)s2)N1O (stereo not drawn)	-	-	.	-	12µM	10µM
Cc1cc2oc(C(=O)Nc3cccc(-c4nc5ccccc5o4)c3)c(C)c2cc1Cl	-	.	-	-	?	?
COc1ccc(-c2cn3c(n2)sc2cc(C(=O)NCc4cccs4)ccc23)cc1	-	.	-	-	13µM	10.3µM
COc1ccc(Cl)cc1-c1cc(C(=O)NC2CCCCC2)[nH]n1	-	-	.	-	?	?
O=C(Cn1cc(S(=O)(=O)N2CCCC2)c(S(=O)(=O)N2CCCC2)c1)Nc1ccccc1	-	.	-	-	-	-
CCC(=O)Nc1nnc(SCC(=O)Nc2ccc3c(c2)OCCO3)s1	-	-	-	-	?	15µM
CC(C)(C)NC(=O)NC(=O)COC(=O)Cc1c(Cl)cccc1Cl	-	-54	-	-	-	-
O=C(/C=C/c1ccccc1)NC(NC(=S)Nc1cc(Cl)ccc1Cl)C(Cl)(Cl)Cl (stereo not drawn)	2.2µM	-66	-	-	5.2µM	5.2µM
COc1ccc(NC(=O)Nc2cccs2)cn1	-	-	.	-	18µM	13µM
COc1ccccc1NNC(=O)c1cc(C(C)(C)C)nn1Cc1ccccc1	-	-55.6	-	-	23.1µM	-
CCOC(=O)[C@H]1[C@H]2COc3ccc(OC)cc3[C@@H]2N2C(=O)c3cc(F)c(F)cc3NC(=O)[C@@]12C	-	-	-	-	?	?
Cc1nn2c(=O)cc(COC(=O)c3ccc(NC(=O)C4CCCCC4)cc3)nc2s1	-	.	-	-	9.2µM	?
CCC1CCCCN1C(=O)c1ccc2c(c1)C(=O)N(c1ccc(C)cc1)C2=O (stereo not drawn)	-	-	.	-	-	-
CCn1c(=S)sc2c(=O)n(-c3ccccc3)c(SC)nc21	?	-	-	-	?	?
COc1ccc2[nH]c3c(NCCCN4CCCC4=O)ncnc3c2c1	-	-	-	-	-	-
CCn1c(C(O)c2ccccc2)nc2ccccc21 (stereo not drawn)	-	-	-	-	-	-
O=C(CC12CC3CC(CC(C3)C1)C2)NC(=S)NCc1ccccc1	-	-	-	-	18µM	?
COc1ccc(/C=N/NC(=O)CNC(=O)c2ccncc2)cc1OC	-	-	.	-	-	-

From PubChem
